MT1-MMP txn act – MT1-MMP promoter reporter activation – cell-based, luciferase luminescence, primary screen. HT1080 MT1-MMP promoter luciferase reporter, overnight; active compounds read high. activation factor at 10 µM. 0.16% of 86,000 active;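 active = activation factor of at least 2 for MT1-MMP transcription at 10 µM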
FXIa mix inh – FXIa protease inhibitors in compound pools, primary screen, biochemical, 10-compound mixtures; Coagulation factor XI (Homo sapiens), P03951; purified FXIa, fluorogenic substrate, pooled mixtures; inhibition, % at 5 µM; 0.19% of 62,000 active; AID 680, 2007;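 note: each value is inhibition by a whole ten-compound pool holding the compound; 0% = enzyme with no mixture and 100% = wells lacking enzyme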
FXIIa mix inh – human factor XIIa inhibitors, primary screen, biochemical, pooled compound mixtures, fluorogenic substrate; purified FXIIa; inhibition, % at 5 µM; 0.2% of 62,000 active; Coagulation factor XII (Homo sapiens), P00748;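 note: 0% = enzyme without compound and 100% = no enzyme blank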
Target sequence (P00748 20-372 limits assumed): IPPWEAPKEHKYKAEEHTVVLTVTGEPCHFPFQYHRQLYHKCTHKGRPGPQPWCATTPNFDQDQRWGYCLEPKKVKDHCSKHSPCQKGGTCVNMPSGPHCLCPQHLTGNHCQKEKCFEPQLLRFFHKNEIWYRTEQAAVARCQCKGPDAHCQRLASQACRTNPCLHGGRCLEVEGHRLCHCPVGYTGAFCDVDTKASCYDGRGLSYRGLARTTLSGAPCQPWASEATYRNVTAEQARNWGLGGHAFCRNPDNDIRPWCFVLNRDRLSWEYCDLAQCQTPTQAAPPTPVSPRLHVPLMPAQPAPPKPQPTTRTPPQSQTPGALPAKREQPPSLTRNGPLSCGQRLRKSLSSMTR
Target sequence (P00748 373-615 limits assumed): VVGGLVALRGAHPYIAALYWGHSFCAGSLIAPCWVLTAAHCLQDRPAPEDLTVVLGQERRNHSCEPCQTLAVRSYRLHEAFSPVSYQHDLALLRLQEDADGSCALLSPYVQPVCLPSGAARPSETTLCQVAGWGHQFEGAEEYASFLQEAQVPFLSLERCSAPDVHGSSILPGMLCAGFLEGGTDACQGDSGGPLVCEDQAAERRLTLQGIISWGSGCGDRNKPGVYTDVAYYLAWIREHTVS
HER2 expr 66K – inhibitors of Her2 protein expression, primary screen, SKBR-3 cells, AlphaScreen, 66K library; Receptor tyrosine-protein kinase erbB-2 (Homo sapiens), P04626; SKBR-3 HER2 protein level, 18-24 h; active compounds read low; HER2 level % of control, % at 10 µM; 0.69% of 65,000 active;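 active = HER2 level under 5% of the carrier-only control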;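 note: 100% = DMSO carrier and 0% = 500 nM PU-H71 HSP90 inhibitor; lower value means stronger loss of Her2 protein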
Numbers without * were called inactive; / = no result given. Sampled rows, rich in hits. Any-hit rate of the full collection: about 0.88%. Cut-off read from the data, not from the text of the source, unless noted: active = inhibition above about 20% (passing the limit was not always enough); inactive = the rest.

SMILES | MT1-MMP txn act | FXIa mix inh | FXIIa mix inh | HER2 expr 66K
COc1ccc2sc(NC(=O)CC(C)C)nc2c1 | 1.7 | -5 | 3 | -19*
CCOn1c(=O)c(-c2cc3ccccc3o2)[n+]([O-])c2ccccc21 | 1.2 | 24* | -13 | 103
Cc1ccc2oc(=O)c3c4cc(O)c(O)c(C)c4oc3c2c1 | 1.2 | / | / | /
CCC1=C2CC[C@H]3C(=O)N(CC(=O)OC)C(=O)[C@H]3[C@H]2[C@@]2(Cc3ccccc3)C(=NCCc3c[nH]c4ccccc34)OC(=O)N2C1=O | 1.2 | / | / | /
Cc1cccc(Nc2nc(-c3cccs3)cs2)n1 | 2.3* | / | / | /
COC(=O)c1ccccc1NC(=O)CN1CCOCC1 | 1 | / | / | /
C=CCN=C(NC#N)SCc1ccccc1 | 1.2 | / | / | /
CCCCN1C(=O)NC(c2ccc(OC)cc2)C(C(=O)OCc2ccccc2)=C1C (configuration not stated) | 1.2 | / | / | /
COc1ccc(C2=Nn3c(nnc3-c3ccccc3)SC2)cc1OC | 1 | 10 | 3 | 76
Cc1nc2nc(-c3cccnc3)nn2c(C)c1Cl | 1.1 | -6 | 5 | 78
[N-]=[N+]=CC(=O)CC(c1ccccc1)N1C(=O)c2ccccc2C1=O (configuration not stated) | 1.1 | 1 | 5 | -28*
O=S1(=O)Nc2c(ccc3cccnc23)-c2ccccc21 | / | 4 | -7 | -8.0*
Cc1nnc(SCc2nnc(-c3ccccc3Br)o2)n1-c1ccccc1 | 1.2 | 6 | 10 | -12*
Cc1cc(-c2nnc3n2N=C(c2ccc(-c4ccccc4)cc2)CS3)n[nH]1 | 1.1 | 6 | 6 | -21*
Cc1occc1-c1nnc(SCC(=O)c2c(N)n(Cc3ccccc3)c(=O)n(C)c2=O)n1C | 1 | 1 | 10 | 87
COc1ccc(N2C(=O)C3CCCN3C2c2cccc(C)c2)cc1Cl (configuration not stated) | 1.1 | 3 | 23* | 77
CCOC(=O)Cc1csc(SCn2nnc3ccccc3c2=O)n1 | 1.1 | 5 | -20 | 103
CC1CC(C)(C)Nc2ccc(OC(=O)c3ccco3)cc21 (configuration not stated) | / | 7 | 3 | -31*
O=C(c1cc2ccccc2oc1=O)N1CCN(Cc2ccc3c(c2)OCO3)CC1 | 1 | 1 | 1 | 106
Cc1cccc(S(=O)(=O)c2c(N)n(Cc3ccco3)c3nc4ccccc4nc23)c1 | 1 | -1 | 10 | 77
Cc1ccc(C(c2sc3nc(C)nn3c2O)N2CCN(c3ccccc3F)CC2)cc1 (configuration not stated) | 1.2 | 0 | 3 | -18*
COC(=O)C1=C(COc2ccccc2)NC(=O)NC1c1ccc(Cl)cc1 (configuration not stated) | 1.1 | / | / | /
CC1(C)CC(=O)c2c(oc3cc4c(cc23)OCO4)C1 | 1 | / | / | /
COc1ccc(-n2nnnc2S(=O)(=O)CC(=O)N2CCCCC2)cc1 | 0.3 | 8 | 12 | -29*
COc1ccc(S(=O)(=O)Nc2ccc(O)c3ccccc23)cc1 | 0.7 | 8 | 9 | 3.4*
SMILES | MT1-MMP txn act | FXIa mix inh | FXIIa mix inh | HER2 expr 66K
COc1ccc(-c2nnn(Cc3ccccc3F)n2)cc1 | 2.3* | / | / | /
Cc1ccc(/C=N/c2sc3c(c2C#N)CCC3)s1 | 2.3* | 9 | 0 | 66
CCC/C=C(\CCC)C(NP(=O)(c1ccccc1)c1ccccc1)c1ccc(-c2ccccc2)cc1 (configuration not stated) | 1.4 | / | / | /
CN1/C(=C/C(=O)c2nc(S(C)(=O)=O)ncc2Cl)C(C)(C)c2ccccc21 | / | 10 | -4 | -15*
COC(=O)[C@@H]1CCCN1C(=O)[C@H]1C[C@@H]1[C@H](NC(=O)OCc1ccccc1)c1ccccc1 | 1.2 | / | / | /
CC(C)CCOP(=O)(c1ccc(N(C)C)cc1)C(O)c1ccccn1 (configuration not stated) | 1 | -1 | 5 | 100
Clc1cccc(-c2nnc(-c3ccccc3)o2)c1 | / | 7 | 6 | -8.2*
Cc1cc(Nc2ccccc2)nn1C(=O)c1ccccc1 | 1.2 | 1 | 0 | 70
O=C(Nc1cnc2ccccc2c1)N1CCCCC1 | 1 | 1 | -12 | 121

Source: PubChem BioAssay
